Source: PubChem BioAssay
POLB inh – qHTS Assay for Inhibitors of DNA Polymerase Beta; P06746; Pol beta primer extension/strand displacement, fluorescence kinetic; Potency, µM (series often up to 114 µM), usual class: inhibitors; 340,000 tested, 1.3% active; AID 485314, 2010
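Kinetic readout of DNA synthesis with strand displacement by Pol beta. Compound and 10 nM enzyme sit 15 min at room temperature; 50 nM substrate starts the reaction, read immediately and at 10 min.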
FEN1 inhibitor – qHTS Assay for the Inhibitors of Human Flap endonuclease 1 (FEN1); P39748; Recombinant FEN1 flap cleavage, fluorescence, 15 min; Potency, µM (doses to about 114 µM), usual class: inhibitors; 390,000 tested, 0.35% active; also: nearly all actives have a fitted effect of over 65% in size
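Enzyme 10 nM, 15 min RT preincubation with compound; start with substrate 50 nM final; reads at 0 and 15 min; qHTS titration, four-parameter Hill fit.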
Tb PGK inh – qHTS Assay to Find Inhibitors of Phosphoglycerate Kinase; PGK/GAPDH coupled, Kinase-Glo luminescence, 60 min; Potency, µM (doses to about 57.5 µM), usual class: inhibitors; 380,000 tested, 0.043% active; also: nearly all actives have a fitted effect of over 60% in size
Target sequence (P07378 whole entry, looked up): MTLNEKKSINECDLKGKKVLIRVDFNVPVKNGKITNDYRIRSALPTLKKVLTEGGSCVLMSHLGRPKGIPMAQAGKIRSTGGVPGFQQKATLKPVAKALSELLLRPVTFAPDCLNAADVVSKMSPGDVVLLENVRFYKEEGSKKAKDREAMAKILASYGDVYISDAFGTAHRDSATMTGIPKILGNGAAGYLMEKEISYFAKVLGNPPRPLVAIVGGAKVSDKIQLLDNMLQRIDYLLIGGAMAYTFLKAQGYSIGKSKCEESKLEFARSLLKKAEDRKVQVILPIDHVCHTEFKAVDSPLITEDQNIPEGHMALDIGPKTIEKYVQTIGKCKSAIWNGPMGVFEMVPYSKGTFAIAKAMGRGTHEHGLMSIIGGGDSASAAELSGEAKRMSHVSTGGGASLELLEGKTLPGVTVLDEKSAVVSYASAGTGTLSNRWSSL
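Luminescent ATP detection (Kinase-Glo Plus) follows a 60-minute room-temperature incubation, with wells lacking PGK as controls. Buffer: 100 mM TEA (pH 7.6), 5 mM MgCl2, 0.01% Tween-20. Coupling enzyme GAPDH (100 nM final) supplies unstable 1,3-BPG in-well.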
Pol iota inh – qHTS for Inhibitors of Polymerase Iota; Potency, µM (doses to about 115 µM), usual class: inhibitors; Pol iota fluorescent replication assay, 10 min; 390,000 tested, 1% active; DNA polymerase iota (Homo sapiens), Q9UNA4
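Pol iota at 10 nM preincubated 15 min with compounds at room temperature; reaction started with fluorescent substrate, 50 nM final. Fluorescence read kinetically at 0 and 10 min; buffer-only wells as negative control.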
POLH inh – qHTS for Inhibitors of Polymerase Eta; 390,000 tested, 1.2% active; Potency, µM (top dose mostly 114 µM), hits mostly inhibitors; recombinant Pol eta, fluorescent DNA replication assay
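Fluorescent replication assay: 50 nM final substrate added after a 15 min room-temperature compound preincubation with 10 nM enzyme. Signal taken at 0 min and again at 10 min.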
Pol kappa inh – qHTS for Inhibitors of Polymerase Kappa; DNA polymerase kappa (Homo sapiens), Q9UBT6; purified Pol kappa, fluorescent DNA synthesis assay, 10 min; Potency, µM (highest dose often 107 µM), usual class: inhibitors; 400,000 tested, 0.53% active; AID 588579, 2011
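Readout: fluorescence, taken kinetically at 0 and 10 min. Conditions: 10 nM Pol kappa, 15 min RT compound preincubation, 50 nM substrate final. Controls: enzyme-free buffer wells.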
A number is an active result; – = inactive; ? = inconclusive; · = no result shown; [ ] = remark or other dose. Rows were chosen to be rich in hits. Some 2.4% of all compounds tested hit in one or more screens of this group. Calls follow the shape of the dose curve; as a rule, active = well fitted curve in the direction sought with a large enough effect; inconclusive = small, poorly fitted or top-dose-only effect, or another doubt; inactive = no such curve, though single readings can be large; an effect the other way counts as inactive or inconclusive.

SMILES	POLB inh	FEN1 inhibitor	Tb PGK inh	Pol iota inh	POLH inh	Pol kappa inh
CCOC(=O)c1nc(NCc2ccc(Cl)cc2)c2c(C)noc2n1	–	–	–	–	–	–
Fc1ccc(-c2ccnc3nc(-n4cccc4)nn23)cc1	?	–	–	79µM	–	–
O=C(Cn1nc(-c2ccccc2)c2cnc3ccccc3c21)Nc1ccccc1	–	–	–	–	–	–
Cc1cccc(N2CC(C(=O)Nc3nnc(SCC(=O)Nc4nccs4)s3)CC2=O)c1 (configuration not stated)	?	–	–	–	?	–
Nc1ccc(C(=O)Nc2ccc(Nc3ccncc3)cc2)cc1	31.6µM	–	–	?	–	–
COc1ccc(CNC(=O)c2ccc(N3CCCC3)c(NC(=O)NCc3ccc(F)cc3)c2)cc1	–	–	–	–	–	–
CCc1ccc(S(=O)(=O)/N=C2\C=C(NS(=O)(=O)c3ccccc3)C(=O)c3ccccc32)cc1	?	–	–	?	89.1µM	–
CC1=NN(c2ccc(C)c(C)c2)C(=O)/C1=C/c1ccc2c(c1)n(C)c(=O)n2C	–	?	–	1.4µM	–	–
CCCCN(CC)C(=O)c1ccc2c(c1)NC(=O)c1ccccc1S2	–	–	–	–	–	–
O=C(N=Nc1c(O)[nH]c2ccc(F)cc12)c1ccc(NS(=O)(=O)c2cccs2)cc1	·	–	–	–	?	–
COCCOC(=O)c1c(C)oc2ccc(OCc3ccccc3)cc12	–	–	–	–	–	–
O=S1(=O)CCOC[C@H](c2ccccc2)N1Cc1ccc(F)cc1	·	?	·	–	·	–
COc1cc(N)c2ncccc2c1Br	·	–	–	32µM	–	–
COc1ccc(Br)cc1CNC(=O)c1ccc2c(c1)nc1n2CCCCC1	–	–	–	–	–	–
COc1ccc(C(=O)c2cn(Cc3ccc(F)cc3)c3c(F)cc(F)cc3c2=O)cc1	–	89µM	–	?	–	–
O=C(Nc1nnc(SCc2ccccn2)s1)C1CC(=O)N(c2ccc(F)cc2)C1 (configuration not stated)	?	–	–	?	25µM	–
Cc1ccc(C)c(-c2ccc(=O)n(C(C)C(=O)Nc3ccccc3C(F)(F)F)n2)c1 (configuration not stated)	–	–	–	–	–	–
CCCCCCCCCCCCCCCC(=O)OC[C@H](O)[C@H]1OC[C@@H](O)[C@@H]1O	·	·	·	·	·	–[19.4 µM]
CC(C)Cc1nn2c(=O)cc(COC(=O)c3ccc(NC(=O)C4CCCCC4)cc3)nc2s1	–	–	–	–	–	–
CC1=NN(c2ccccc2)C(=O)/C1=C/c1cccs1	–	?	–	1.3µM	–	–
CC(=O)Nc1cccc(NC(=O)CSc2ncc(-c3ccccc3)[nH]2)c1	14µM	–	–	?	–	–
COc1cc(/C=N/Nc2nn3cnnc3c3ccccc23)ccc1O	50µM	?	–	?	?	–
CCc1cccc(NC(=O)c2ccc(CNS(=O)(=O)c3ccc4c(c3)C(C)(C)C(=O)N4C)cc2)c1	–	–	–	–	–	–
CC(C)(C)c1nnc2sc(SCC(=O)c3ccccc3)nn2c1=O	–	–	–	–	–	–
Cc1ccc2nc(NCc3ccco3)c(C=NCc3ccco3)c(=O)n2c1	28.2µM	–	·	–	–	–
SMILES	POLB inh	FEN1 inhibitor	Tb PGK inh	Pol iota inh	POLH inh	Pol kappa inh
O=C(Cc1cccs1)N(c1ccc(Br)cc1)C1C=CS(=O)(=O)C1 (configuration not stated)	–	–	–	–	–	–
CCOc1cc(C(c2c(C)[nH][nH]c2=O)c2c(C)[nH][nH]c2=O)cc(Cl)c1O	–	–	–	25µM	–	–
Cc1ccccc1N1CC(c2nc3ccccc3n2Cc2ccc(Br)cc2)CC1=O (configuration not stated)	–	–	–	–	–	–
CCOC(=O)C1=C(C)N=c2s/c(=C/c3ccccc3)c(=O)n2C1c1ccc(OC)c(OC)c1 (configuration not stated)	–	–	–	–	–	–
Cc1ccc(-n2nc(C)c3c2OC(N)=C(C#N)C3c2ccoc2)cc1 (configuration not stated)	28.2µM	–	–	20µM	–	–
Cc1ccc(NC(=O)Cn2c(C)cc(C)c(C#N)c2=O)cc1	–	–	–	–	–	–
CNc1ccc(Br)cc(C(=O)/C=C/c2cccc(Cl)c2Cl)c1=O	14µM	?	–	6.3µM	45µM	45µM
Cc1cc([N+](C)(C)C)cc(C)c1/C=C/c1ccnc2ccccc12	·	22µM	·	?	·	?
c1coc(-c2nc3cc4ccccc4cc3nc2-c2ccco2)c1	·	5.6µM	·	8.9µM	·	40µM
O=C(CCl)N1c2ccccc2Sc2ccc3ccccc3c21	·	·	–	·	14.1µM	·
COc1ccccc1CNC(=O)c1cnccn1	40µM	–	–	?	71µM	?
Cc1cccc(S(=O)(=O)Nc2cccc3c2C(=O)c2ccccc2-3)c1	–	–	–	–	–	–
COc1ccccc1-c1noc(-c2ccc(NC(C)C)c([N+](=O)[O-])c2)n1	–	–	–	–	–	–
CC(C)[C@H](NS(=O)(=O)c1cccc(Cl)c1)C(=O)OCC(=O)NC(=O)CN1CCCC1=O	·	–	–	50.1µM	22.4µM	?
Cc1ccc(-c2nc(SCC(=O)N(C)c3c(N)n(Cc4ccccc4)c(=O)[nH]c3=O)n[nH]2)cc1	89.1µM	–	–	–	–	–
O=C1CCC2CN3CCc4c([nH]c5ccccc45)C3CC2C1 (configuration not stated)	·	·	–	·	–	·
COc1cc(/C=N\NC(=O)c2ccc(-c3ccccc3)cc2)cc(OC)c1O	25µM	?	–	32µM	?	?
C#CCOCCOCCOCCNc1nc(N2CCN(C(=O)CCCCCCCCCCNC(=O)[C@H]([C@@H](C)CC)n3cc(CCCCCN)nn3)CC2)nc(N2CCN(C(=O)CCCCCCCCCCNC(=O)[C@@H]([C@H](C)O)n3cc(C)nn3)CC2)n1	·	56µM	–	?	?	?
CC(=O)Nc1cccc(-c2nc3ccc(NC(C)=O)cc3[nH]2)c1	44.7µM	?	–	?	?	?
COCCN(C(=O)CSc1n[nH]c(-c2ccc(OC)cc2)n1)c1c(N)n(Cc2ccccc2)c(=O)[nH]c1=O	·	–	–	–	–	–
CCC(=O)N1CCc2cc(S(=O)(=O)NCCC(=O)Nc3ccc(OC)c(Cl)c3)ccc21	–	–	–	–	–	–
CCc1cccc(NC(=O)CSC2=Nc3ccccc3N=C(c3ccc(F)cc3)C2)c1	–	–	–	–	–	–
CC(C)C(=O)OCc1cc(=O)n2nc(C3CC3)sc2n1	–	–	–	–	–	–
CCn1cc(/C=N/NC(=O)COc2cccc3cccnc23)c2ccccc21	13µM	–	–	?	?	–
COc1ccc(-c2csc(NC(=O)CSc3nc(C)cs3)n2)cc1	·	–	–	–	?	–
COc1cc(/C=C2/C(=N)N3C(=NC2=O)SN=C3S(C)(=O)=O)ccc1OS(=O)(=O)c1ccccc1	–	·	·	·	·	·
